Source: PubChem (several laboratories)
Compounds with a hit are over-represented: about 32% of the library has one in this group of screens.
CYP2C9 inh: blocks human cytochrome P450 2C9. CYP2C9 Supersomes, luciferin-H conversion, luminescence. inhibition, % at 5 µM. actives 20% (n = 96,000). AID 777;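 active = blocking of liver enzyme CYP2C9 beyond about 50% at 5 µM, limit read from the data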
CYP2C19 inhib: human CYP2C19 inhibition; CYP2C19 Supersomes, luciferin-H EGE luminescence, 30 min; actives 21% (n = 96,000); inhibition, % at 5 µM; AID 778;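 active = CYP2C19 inhibition above a set limit at 5 µM in the primary screen, cut at about 50% in these data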;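 also: plate controls were negative control wells for no effect and 2.5 mM tranylcypromine positive control for full effect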
Target sequence (P33261 whole entry, looked up): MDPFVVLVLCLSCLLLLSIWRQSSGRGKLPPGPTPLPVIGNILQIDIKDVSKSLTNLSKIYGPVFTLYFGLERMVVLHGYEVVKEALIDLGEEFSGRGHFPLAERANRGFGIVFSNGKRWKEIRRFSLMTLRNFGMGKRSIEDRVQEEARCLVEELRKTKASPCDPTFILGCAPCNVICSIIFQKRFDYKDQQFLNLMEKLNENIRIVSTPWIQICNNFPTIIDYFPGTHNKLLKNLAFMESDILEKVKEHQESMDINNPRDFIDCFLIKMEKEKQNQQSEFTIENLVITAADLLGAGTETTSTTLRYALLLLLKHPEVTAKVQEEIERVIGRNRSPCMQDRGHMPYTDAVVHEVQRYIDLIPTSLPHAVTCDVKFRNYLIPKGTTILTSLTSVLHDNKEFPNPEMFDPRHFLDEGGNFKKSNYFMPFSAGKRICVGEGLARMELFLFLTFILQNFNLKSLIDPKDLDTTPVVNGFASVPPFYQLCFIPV
PostGolgi yeast: growth inhibition of a yeast mutant, post-Golgi transport screen; post-Golgi transport phenotypic cell assay; inhibition, % at 10 µM; actives 0.9% (n = 98,000); AID 739;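 also: yeast cells grown in 1536-well plates; yeast grown about 18 h at 30C before absorbance read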
PostGolgi ctrl: inhibits growth of the yeast control strain. efflux-deficient yeast background strain, growth absorbance A615, 16 h. inhibition, % at 10 µM. actives 5% (n = 98,000)
CYP2C9 activ: CYP2C9 (human) activation; actives 1.4% (n = 96,000); recombinant CYP2C9, luciferin-H conversion, luminescence; hits give high values; factor 1 = untreated enzyme, 0 = blocked; activation factor at 5 µM; P11712;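 active = activation factor of 2 or more for CYP2C9 at a 5 µM dose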;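 also: 0 = sulfaphenazole-blocked wells and 1 = vehicle-only wells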
CYP2C19 act: activators of human cytochrome P450 2C19. recombinant CYP2C19, luciferin-H EGE luminescence; hits give high values; 0 = fully inhibited enzyme, 1 = untreated enzyme. activation factor at 5 µM. 96,000 tested, under 10 active. AID 1025;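 active = activation factor of at least 2 at 5 µM in the primary screen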;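 also: 0 = wells with 2.5 mM tranylcypromine and 1 = vehicle-only wells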
Starred values were filed as active, the others as inactive; nt = no result given. Rule as the data show it, unless noted: active = inhibition above about 30%; inactive = the rest.

SMILES	CYP2C9 inh	CYP2C19 inhib	PostGolgi yeast	PostGolgi ctrl	CYP2C9 activ	CYP2C19 act
COC(=O)c1c(C(=O)OC)c(C)n(Cc2cccnc2)c1C	51.4*	27.7	-0.3	3.5	0.5	0.7
O=C(CCNC(=O)c1ccccc1Cl)Nc1ccc2c(c1)OCO2	95.6*	59.4*	11.1	-4.4	0	0.4
O=C(NC1CCN(C(=O)N2c3ccccc3Sc3ccccc32)CC1)c1ccccc1Cl	49.0	33.4	9.1	43.1*	0.5	0.7
Cc1nc2[nH]c(=O)c3c(n2n1)NC1=C(C(=O)CC(C)(C)C1)C3c1ccc(F)cc1 (configuration not stated)	-4.6	-8.9	0.0	12.2	1	1.1
Cc1cc([N+](=O)[O-])nn1CC(=O)N1CCc2ccccc2C1	22.1	27.8	-1.4	11.8	0.8	0.7
CC(=O)Nc1ccc(S(=O)(=O)NCC(=O)OCC(=O)N2CCc3ccccc32)cc1	71.3*	11.6	2.8	-0.3	0.3	0.9
COc1ccc(NC(=S)NC(NC(=O)/C=C/c2ccccc2)C(Cl)(Cl)Cl)cc1 (configuration not stated)	80.4*	23.9	-1.4	1.2	0.2	0.8
COc1ccc(-n2cnnc2SCC(=O)c2ccc(S(=O)(=O)N3CCOCC3)cc2)cc1	19.1	20.5	-2.8	4.9	0.8	0.8
O=C(OCc1nnc(-c2ccccc2)o1)c1ccc(S(=O)(=O)NCc2ccco2)cc1	69.7*	8.3	10.8	4.2	0.3	0.9
CCN(CCCNC(=O)CC(C(=O)N1CCc2ccccc21)n1ccnc1)c1cccc(C)c1 (configuration not stated)	18.0	93.8*	6.1	4.3	0.8	0.1
O=C(Cn1cnc2c(oc3ccccc32)c1=O)N1CCCc2ccccc21	49.1	44.8	7.2	8.1	0.5	0.6
CN(C)c1ccc(NC(=O)CN2CCN(CC(=O)Nc3ccc(F)cc3)CC2)cc1	5.3	12.8	2.2	5.6	0.9	0.9
O=c1c(Sc2ccccc2)c(C(F)(F)F)[nH]n1-c1ccccc1	96.7*	15.0	-6.1	4.0	0	0.8
CCn1c(=O)n(CC(=O)NCc2ccccc2OC)c(=O)c2ccccc21	-44.5	53.8*	-7.5	29.8	1.4	0.5
COc1ccc(CNC2=CC(=O)CC(C)(C)C2)cc1	11.0	12.3	-7.5	3.2	0.9	0.9
CC(C)(C)n1nnnc1C(c1cccnc1)N(Cc1ccccc1)Cc1ccco1 (configuration not stated)	72.9*	43.9	-0.8	28.1	0.3	0.6
CCCCOc1cccc(NC(=O)CSc2nccn2C)c1	0.1	31.2	-5.6	2.5	1	0.7
COc1cc(C)c(Cl)cc1S(=O)(=O)N(C)C	-67.6	22.3	-9.5	9.1	1.7	0.8
O=C(c1cc(-c2ccccc2O)on1)N1CCc2ccccc2C1	-26.5	14.1	-1.1	56.4*	1.3	0.9
COc1ccc(-c2cc(-c3ccc(OC)c(OC)c3)n[nH]2)c(O)c1	-23.0	-1.9	-12.0	4.4	1.2	1
N#Cc1nc(-c2cccc3ccccc23)oc1NCCN1CCOCC1	22.2	28.3	1.5	3.8	0.8	0.7
O=C(Nc1ccc2snnc2c1)Nc1cccc2ccccc12	41.0	43.0	6.3	48.5*	0.6	0.6
CCOc1cc(S(=O)(=O)NC2CC2)c(OCC)cc1-n1cnnn1	95.3*	79.9*	1.8	10.3	0	0.2
O=S(=O)(NCCOCC(F)(F)F)c1ccc2oc3ccccc3c2c1	nt	nt	0.9	10.5	nt	nt
Cn1nc(C(F)(F)F)c(C(=O)Nc2ccc(F)cc2F)c1Sc1cccc(Cl)c1	36.0	53.5*	-7.2	7.1	0.6	0.5
SMILES	CYP2C9 inh	CYP2C19 inhib	PostGolgi yeast	PostGolgi ctrl	CYP2C9 activ	CYP2C19 act
COc1ccc(CSc2nc(C)cc(=O)[nH]2)cc1	36.5	32.1	12.5	3.1	0.6	0.7
Cc1nn(Cc2cccc(F)c2)c(C)c1NC(=O)c1c([N+](=O)[O-])c(C)nn1C	62.3*	75.6*	0.8	1.2	0.4	0.2
N#CC(C(=O)C12CC3CC(CC(C3)C1)C2)c1nc2ccccc2[nH]1 (configuration not stated)	61.7*	33.2	-6.5	73.7*	0.4	0.7
CC1CCc2nn(CC(=O)NCc3ccc(F)cc3)cc2C1 (configuration not stated)	46.6	89.7*	6.1	5.3	0.5	0.1
c1ccc(C(CN2CCOCC2)c2ccccc2)cc1	15.4	58.4*	-4.4	8.9	0.8	0.4
COCCN1Cc2cccc(C(=O)Nc3cccc(C)c3C)c2C1=O	29.4	21.5	-5.1	1.1	0.7	0.8
O=C(c1ccc(F)cc1)C(CN1CCOCC1)c1ccccc1 (configuration not stated)	12.4	59.2*	15.2	55.1*	0.9	0.4
CC(=O)c1cccc(NC(=O)NC(C)C2CCCO2)c1 (configuration not stated)	-8.7	1.3	0.2	3.9	1.1	1
CCCN(CCO)Cc1cccc(Br)c1	-15.6	17.4	-2.3	1.8	1.2	0.8
CC1CN(c2ccc(S(=O)(=O)N3CCOCC3)cn2)CC(C)O1 (configuration not stated)	-2.2	-19.2	2.7	7.9	1	1.2
Cc1ccc2c(c1)nnn2C1CCN(CC(=O)N2c3ccccc3CC2C)CC1 (configuration not stated)	-15.2	29.7	-5.2	19.9	1.2	0.7
CC(=O)Nc1cccc(NC(=O)C2CC3CCC2C3)c1 (configuration not stated)	13.3	17.0	1.2	2.8	0.9	0.8
COC(=O)COC(=O)CC(CC(N)=O)c1ccccc1 (configuration not stated)	4.8	18.0	-10.0	1.3	1	0.8
Cc1[nH]c2ccccc2c1C(c1ccccn1)N1CCC(C)CC1 (configuration not stated)	-14.0	49.7	-6.5	8.4	1.1	0.5
COCCn1c(-c2cc(OC)c(OC)c(OC)c2)nc2nc3ccccc3nc21	8.7	-6.9	nt	nt	0.9	1.1
Cc1cc(NC(=O)COn2nnc3ccc(Cl)cc32)no1	77.2*	36.0	-1.9	29.8	0.2	0.6
CC(C)CCCC(C)NS(=O)(=O)Cc1ccccc1 (configuration not stated)	91.9*	54.7*	0.7	11.6	0.1	0.5
Cc1ccc(NC2c3ncccc3C(=O)N2C2CCCCC2)cc1C (configuration not stated)	17.2	43.9	-8.8	12.2	0.8	0.6
FC(F)(F)c1cnc2c(c1)Nc1ccccc1S2	16.1	29.5	33.1*	22.4	0.8	0.7
O=C(O)c1cccc(CSc2ncccn2)c1	-4.5	-3.8	-3.0	11.6	1	1
Cc1ccc(C)n1NC(=O)c1cccc(Cl)c1	-3.4	11.9	-3.8	-1.8	1	0.9
CCOC(=O)N1CCN(C(=O)COc2ccc(S(=O)(=O)Nc3ccc(OCC)cc3)cc2)CC1	50.6*	22.4	15.1	5.0	0.5	0.8
COC(=O)c1cn[nH]c1NC(=S)Nc1ccc(Cl)c(Cl)c1	-68.9	11.2	-2.6	41.7*	1.7	0.9
